# Laboratory results: PubChem BioAssay (EPA / NIEHS)
# Inconclusive results are not listed. Active and inactive are the calls of the source. Rule for the calls, unless noted: active = hit-call score of the fitted dose curve at least 0.9, where 1 is the maximum; inactive = score below 0.9.
# What was measured:
# [1] = molecular target: Oxysterols receptor LXR-alpha (Homo sapiens) (UniProt Q13133); assay: ATG_LXRa_TRANS: Attagene TRANS-FACTORIAL HepG2 Assay for human Liver X Receptor alpha (LXRa) (AID 2282980; active = hit-call score of the fitted dose curve at least 0.9, where 1 is the maximum); settings: HepG2 Attagene TRANS reporter, LXRa transactivation
# Sequence of Oxysterols receptor LXR-alpha (Homo sapiens) (Q13133 whole entry, looked up, the tested form may be a part): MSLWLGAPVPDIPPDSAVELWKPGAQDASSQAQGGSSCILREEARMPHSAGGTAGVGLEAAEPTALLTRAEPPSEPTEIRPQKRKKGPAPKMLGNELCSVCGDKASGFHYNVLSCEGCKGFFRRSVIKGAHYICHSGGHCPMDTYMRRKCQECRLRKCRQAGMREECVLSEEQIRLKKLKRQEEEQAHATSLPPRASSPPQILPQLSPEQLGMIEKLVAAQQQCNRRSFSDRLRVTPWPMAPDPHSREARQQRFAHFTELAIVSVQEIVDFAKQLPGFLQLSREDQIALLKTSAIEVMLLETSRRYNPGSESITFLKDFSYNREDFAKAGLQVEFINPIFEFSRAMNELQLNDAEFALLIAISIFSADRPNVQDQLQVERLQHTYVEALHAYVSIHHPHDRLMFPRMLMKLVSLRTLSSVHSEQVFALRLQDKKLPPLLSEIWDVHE
# In short: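 HepG2 cells were transiently transfected with multiplexed reporter units driven by chimeric LXRa–GAL4 fusion proteins, then dosed for 24 h. Reporter mRNA was quantified by RT-PCR, fluorescent labelling and capillary electrophoresis; gain of signal fitted against DMSO baseline.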
# [2] = molecular target: Oxysterols receptor LXR-beta (Homo sapiens) (UniProt P55055); assay: ATG_LXRb_TRANS: Attagene TRANS-FACTORIAL HepG2 Assay for human Liver X Receptor beta (LXRb) (AID 2282981; active = hit-call score of the fitted dose curve at least 0.9, where 1 is the maximum); settings: HepG2 Attagene TRANS GAL4-LXRb reporter, mRNA
# Sequence of Oxysterols receptor LXR-beta (Homo sapiens) (P55055 whole entry, looked up, the tested form may be a part): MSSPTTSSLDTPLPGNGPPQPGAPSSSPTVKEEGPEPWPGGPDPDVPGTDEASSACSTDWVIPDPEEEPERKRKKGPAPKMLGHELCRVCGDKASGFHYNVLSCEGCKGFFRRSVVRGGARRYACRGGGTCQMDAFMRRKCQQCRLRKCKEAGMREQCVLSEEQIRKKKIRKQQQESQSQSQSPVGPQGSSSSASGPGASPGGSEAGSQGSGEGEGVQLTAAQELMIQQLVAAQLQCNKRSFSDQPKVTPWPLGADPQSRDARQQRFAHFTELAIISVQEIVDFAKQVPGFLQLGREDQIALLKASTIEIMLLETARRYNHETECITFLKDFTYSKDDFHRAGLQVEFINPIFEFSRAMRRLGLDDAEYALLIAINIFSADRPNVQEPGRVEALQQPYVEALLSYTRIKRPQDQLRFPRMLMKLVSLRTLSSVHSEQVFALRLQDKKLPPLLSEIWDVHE
# In short: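 Liver-derived HepG2 cells transfected with Gal4-responsive reporters were dosed for 24 h. Activation was scored as rise in reporter mRNA, by RT-PCR and capillary electrophoresis, above DMSO baseline.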
# [3] = molecular target: Transcriptional activator Myb (Homo sapiens) (UniProt P10242); assay: ATG_Myb_CIS: Attagene CIS-FACTORIAL HepG2 Assay for human Myeloblastosis (Myb) Proto-Oncogene Transcription Factor (AID 2282986); settings: HepG2 Attagene CIS-FACTORIAL Myb reporter transcription; actives raise or lower the signal
# Sequence of Transcriptional activator Myb (Homo sapiens) (P10242 whole entry, looked up): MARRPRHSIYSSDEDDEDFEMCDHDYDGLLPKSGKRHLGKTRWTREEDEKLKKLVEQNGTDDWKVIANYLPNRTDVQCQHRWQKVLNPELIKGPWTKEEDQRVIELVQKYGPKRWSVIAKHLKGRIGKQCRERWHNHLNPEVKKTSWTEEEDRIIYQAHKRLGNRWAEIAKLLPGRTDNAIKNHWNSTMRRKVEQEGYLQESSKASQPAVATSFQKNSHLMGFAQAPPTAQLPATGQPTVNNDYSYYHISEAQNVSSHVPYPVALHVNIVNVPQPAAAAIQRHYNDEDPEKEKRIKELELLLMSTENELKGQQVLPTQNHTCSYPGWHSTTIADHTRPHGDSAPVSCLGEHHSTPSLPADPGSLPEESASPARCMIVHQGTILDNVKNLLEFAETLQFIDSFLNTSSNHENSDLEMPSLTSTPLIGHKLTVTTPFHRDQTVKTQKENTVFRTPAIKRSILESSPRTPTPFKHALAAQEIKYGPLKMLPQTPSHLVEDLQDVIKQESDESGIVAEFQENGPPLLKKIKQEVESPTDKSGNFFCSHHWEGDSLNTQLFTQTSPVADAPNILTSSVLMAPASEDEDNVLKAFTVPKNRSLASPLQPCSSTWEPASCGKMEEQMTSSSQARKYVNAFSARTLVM
# In short: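 Reporter mRNA is quantified by RT-PCR and capillary electrophoresis 24 h after dosing HepG2 cells transfected with cis-regulated reporter units, which track endogenous transcription factor activity. Gain and loss of signal are fitted versus DMSO baseline.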
# [4] = molecular target: Nuclear respiratory factor 1 (Homo sapiens) (UniProt Q16656); assay: ATG_NRF1_CIS: Attagene CIS-FACTORIAL HepG2 Assay for human Nuclear Respiratory Factor 1 (NRF1) Orphan Gene (AID 2282987); settings: HepG2 NRF1 cis-element reporter, Attagene multiplex; actives raise or lower the signal
# Sequence of Nuclear respiratory factor 1 (Homo sapiens) (Q16656 whole entry, looked up): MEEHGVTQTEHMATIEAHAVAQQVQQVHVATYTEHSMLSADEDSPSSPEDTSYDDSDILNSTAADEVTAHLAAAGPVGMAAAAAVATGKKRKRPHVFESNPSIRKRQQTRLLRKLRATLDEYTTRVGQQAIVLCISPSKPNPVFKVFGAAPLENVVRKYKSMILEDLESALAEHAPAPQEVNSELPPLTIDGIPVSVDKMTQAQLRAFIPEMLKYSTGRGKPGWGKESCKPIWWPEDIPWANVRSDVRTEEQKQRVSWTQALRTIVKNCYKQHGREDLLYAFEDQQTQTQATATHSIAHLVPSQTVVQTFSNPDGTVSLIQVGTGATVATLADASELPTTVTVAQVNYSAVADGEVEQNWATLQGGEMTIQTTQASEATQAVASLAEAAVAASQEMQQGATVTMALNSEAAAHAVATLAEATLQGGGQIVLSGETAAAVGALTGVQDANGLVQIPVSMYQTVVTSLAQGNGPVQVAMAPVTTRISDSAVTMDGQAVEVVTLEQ
# In short: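 Endogenous NRF1-driven reporter transcription in transfected HepG2 cells after 24 h treatment. Readout: RT-PCR products, 6-FAM labelled and resolved by capillary electrophoresis; changes fitted both directions relative to DMSO.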
# [5] = ATG_NFI_CIS: Attagene CIS-FACTORIAL HepG2 Assay for human Nuclear Factor I (NFI) (AID 2282989); settings: HepG2 cis-regulatory reporter, NFI response element transcription; actives raise or lower the signal
# In short: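 Transfected HepG2 liver cells, exposed 24 h, supplied total RNA for oligo(dT) reverse transcription and reporter-specific PCR. Labelled, HpaI-cut fragments were sized by capillary electrophoresis; DMSO set the baseline for bidirectional fitting.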
# [6] = molecular target: Myc proto-oncogene protein (Homo sapiens) (UniProt P01106); assay: ATG_Myc_CIS: Attagene CIS-FACTORIAL HepG2 Assay for human Myelocytomatosis (Myc) Proto-Oncogene Transcription Factor (AID 2282990); settings: HepG2, Attagene cis-reporter transcription factor activity; actives raise or lower the signal
# Sequence of Myc proto-oncogene protein (Homo sapiens) (P01106 whole entry, looked up): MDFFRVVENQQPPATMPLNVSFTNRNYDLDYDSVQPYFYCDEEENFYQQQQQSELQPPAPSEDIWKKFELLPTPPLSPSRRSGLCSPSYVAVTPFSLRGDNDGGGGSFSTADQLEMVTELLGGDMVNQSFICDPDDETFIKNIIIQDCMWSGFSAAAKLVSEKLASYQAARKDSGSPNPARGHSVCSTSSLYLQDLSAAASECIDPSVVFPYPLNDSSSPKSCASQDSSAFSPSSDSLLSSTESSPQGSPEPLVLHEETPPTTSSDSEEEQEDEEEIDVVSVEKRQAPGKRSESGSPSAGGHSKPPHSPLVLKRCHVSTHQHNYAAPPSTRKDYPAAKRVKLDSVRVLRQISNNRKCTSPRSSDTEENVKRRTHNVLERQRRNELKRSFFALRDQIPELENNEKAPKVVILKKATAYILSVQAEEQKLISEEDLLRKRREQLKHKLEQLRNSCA
# In short: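 DMSO-normalised, bidirectionally fitted reporter mRNA signal. HepG2 cells transfected with cis reporter constructs, treated 24 h; transcripts detected by RT-PCR, 6-FAM primer extension and CE.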
# [7] = ATG_NRF2_ARE_CIS: Attagene CIS-FACTORIAL HepG2 Assay for human Nuclear Factor Erythroid 2 Related Factor 2 (NFR2) response to Antioxidant Response Elements (ARE) (AID 2282992); settings: HepG2 Attagene ARE/NRF2 reporter, transcription factor activity; actives raise or lower the signal
# In short: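 Using transiently transfected HepG2 cells exposed for 24 h, reporter mRNA levels were determined by RT-PCR with fluorescent primer extension and capillary electrophoresis, analysed for gain or loss of signal against DMSO.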
# [8] = ATG_Oct_MLP_CIS: Attagene CIS-FACTORIAL HepG2 Assay for human Octamer-Binding Transcription Factor (Oct) (AID 2282993); settings: HepG2 Attagene cis-factorial Oct reporter, mRNA; actives raise or lower the signal
# In short: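 Using HepG2 cells bearing transfected cis-reporter constructs, mRNA induction was read after 24 h by fluorescent RT-PCR and capillary electrophoresis, with DMSO defining baseline for gain- or loss-of-signal fits.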
# [9] = BSK_3C_TissueFactor: BioMAP Diversity Plus: 3C Assay for Tissue Factor Biomarker Activity (AID 2282997); settings: BioMAP 3C HUVEC, tissue factor biomarker readout; actives raise or lower the signal
# In short: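 Readout: Tissue Factor ELISA. Cells: human primary umbilical vein endothelium. Time: 24 h after dosing. Analysis: bidirectional fit, DMSO baseline.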
# [10] = BSK_3C_uPAR: BioMAP Diversity Plus: 3C Assay for Urokinase-type plasminogen activator receptor (uPAR) Biomarker Activity (AID 2282998); settings: BioMAP 3C HUVEC, uPAR biomarker ELISA; actives raise or lower the signal
# In short: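 In this endothelial cell-based assay, human umbilical vein primary cells were treated with chemicals and harvested at 24 h. uPAR was quantified using ELISA, with gains or losses fitted relative to DMSO controls.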
# [11] = BSK_3C_VCAM1: BioMAP Diversity Plus: 3C Assay for Vascular cell adhesion molecule 1 (VCAM1) Biomarker Activity (AID 2282999); settings: BioMAP 3C HUVEC, VCAM1 ELISA, cytokine-stimulated; actives raise or lower the signal
# In short: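 Vascular primary endothelium (human umbilical vein) was exposed to chemicals and assayed 24 h later. VCAM-1 levels came from ELISA, with DMSO serving as baseline for bidirectional fitting.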
# [12] = BSK_4H_Eotaxin3: BioMAP Diversity Plus: 4H Assay for Eotaxin 3 Biomarker Activity (AID 2283000); settings: primary human endothelial cells (HUVEC); actives raise or lower the signal;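 note: CCL26 protein level quantified by ELISA in parallel with SRB cytotoxicity check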
# In short: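 HUVEC, 24 h post-dose, ELISA for Eotaxin-3/CCL26. Gain or loss of signal fitted bidirectionally vs DMSO baseline.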
# [13] = ATG_M_06_TRANS: Attagene TRANS-FACTORIAL HepG2 Assay for M06 Transcription Factor (Internal Marker) (AID 2282983; active = hit-call score of the fitted dose curve at least 0.9, where 1 is the maximum); settings: HepG2 Attagene TRANS M06 internal marker reporter
# In short: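 In this multiplexed HepG2 system, compounds are incubated 24 h with cells carrying GAL4-UAS reporter units. Reporter RNA is amplified and resolved by capillary electrophoresis, and induction is scored against DMSO.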
# [14] = ATG_M_32_TRANS: Attagene TRANS-FACTORIAL HepG2 Assay for M32 Transcription Factor (Internal Marker) (AID 2282984; active = hit-call score of the fitted dose curve at least 0.9, where 1 is the maximum;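 note: transcript level of a background control reporter unit measured by RT-PCR and capillary electrophoresis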); settings: HepG2 Attagene TRANS M32 internal marker reporter
# In short: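 Fluorescence-detected mRNA induction, HepG2 liver cells, 24 h after dosing. Multiple GAL4-UAS reporter units introduced by transient transfection; background-control endpoint analysed for gain of signal against DMSO.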
# [15] = molecular target: Nuclear receptor subfamily 4 group A member 2 (Homo sapiens) (UniProt P43354); assay: ATG_NURR1_TRANS: Attagene TRANS-FACTORIAL HepG2 Assay for human Nuclear Receptor Related Protein 1 (NURR1) (AID 2282985; active = hit-call score of the fitted dose curve at least 0.9, where 1 is the maximum); settings: HepG2 Attagene TRANS reporter, mRNA readout
# Sequence of Nuclear receptor subfamily 4 group A member 2 (Homo sapiens) (P43354 whole entry, looked up, the tested form may be a part): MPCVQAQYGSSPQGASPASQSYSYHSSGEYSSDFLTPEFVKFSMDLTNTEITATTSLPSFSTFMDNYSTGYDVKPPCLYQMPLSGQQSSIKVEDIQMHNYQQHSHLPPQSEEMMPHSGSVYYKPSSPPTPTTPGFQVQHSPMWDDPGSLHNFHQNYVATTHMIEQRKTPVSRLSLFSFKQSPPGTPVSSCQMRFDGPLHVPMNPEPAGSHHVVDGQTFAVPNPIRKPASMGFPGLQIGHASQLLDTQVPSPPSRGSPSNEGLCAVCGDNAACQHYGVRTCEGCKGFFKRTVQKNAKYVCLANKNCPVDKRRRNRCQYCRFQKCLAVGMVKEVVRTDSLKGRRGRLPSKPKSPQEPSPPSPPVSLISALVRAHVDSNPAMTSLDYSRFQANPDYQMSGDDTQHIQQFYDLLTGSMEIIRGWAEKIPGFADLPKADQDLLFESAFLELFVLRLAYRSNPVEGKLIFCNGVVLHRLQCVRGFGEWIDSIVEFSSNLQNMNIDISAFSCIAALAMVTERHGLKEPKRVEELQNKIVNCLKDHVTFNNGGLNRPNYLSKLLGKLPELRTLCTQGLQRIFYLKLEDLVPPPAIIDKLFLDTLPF
# In short: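 Chimeric NR-Gal4 proteins were expressed in human HepG2 cells bearing GAL4-UAS reporter units, and induced reporter mRNA was quantified 24 h post-dosing by RT-PCR and capillary electrophoresis.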
# [16] = ATG_NF_kB_CIS: Attagene CIS-FACTORIAL HepG2 Assay for human Nuclear Factor Kappa B (NF-kB) (AID 2282991); settings: HepG2 Attagene cis-factorial NF-kB reporter mRNA; actives raise or lower the signal
# In short: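 Readout is reporter transcript level, gain or loss versus DMSO, measured 24 h post-dose via RT-PCR, fluorescent labelling and capillary electrophoresis. Human HepG2 liver cells carried transiently transfected CIS reporter constructs reflecting endogenous factors.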
# [17] = molecular target: Bile acid receptor (Homo sapiens) (UniProt Q96RI1); assay: ATG_FXR_TRANS: Attagene TRANS-FACTORIAL HepG2 Assay for Farnesoid X Receptor (FXR) (AID 2282979; active = hit-call score of the fitted dose curve at least 0.9, where 1 is the maximum;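 note: hits raise reporter mRNA above DMSO so AC50 marks FXR activation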); settings: HepG2 Attagene TRANS FXR-GAL4 reporter transcription
# Sequence of Bile acid receptor (Homo sapiens) (Q96RI1 whole entry, looked up, the tested form may be a part): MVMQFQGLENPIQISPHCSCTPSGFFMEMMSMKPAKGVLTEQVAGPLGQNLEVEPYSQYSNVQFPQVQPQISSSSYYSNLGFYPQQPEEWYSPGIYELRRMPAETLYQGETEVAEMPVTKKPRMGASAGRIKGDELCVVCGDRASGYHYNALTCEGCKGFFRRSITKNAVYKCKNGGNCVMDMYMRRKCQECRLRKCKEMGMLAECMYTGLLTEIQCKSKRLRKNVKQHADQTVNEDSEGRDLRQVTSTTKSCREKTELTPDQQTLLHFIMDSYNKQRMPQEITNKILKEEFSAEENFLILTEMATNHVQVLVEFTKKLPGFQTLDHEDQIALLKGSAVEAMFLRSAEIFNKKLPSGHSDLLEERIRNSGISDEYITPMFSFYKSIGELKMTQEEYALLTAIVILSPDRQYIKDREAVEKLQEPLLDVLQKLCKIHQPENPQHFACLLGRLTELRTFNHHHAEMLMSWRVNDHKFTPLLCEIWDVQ
# In short: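 HepG2 cells transiently transfected with reporter constructs in which a chimeric FXR-GAL4 protein drives a GAL4-UAS reporter; 24 h compound exposure. Reporter mRNA measured by RT-PCR, FAM labelling, HpaI digestion and capillary electrophoresis; gain-of-signal versus DMSO.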
# [18] = molecular target: Hepatocyte nuclear factor 4-alpha (Homo sapiens) (UniProt P41235); assay: ATG_HNF4a_TRANS: Attagene TRANS-FACTORIAL HepG2 Assay for human Hepatocyte Nuclear Factor 4 alpha (HNF4a) (AID 2282982; active = hit-call score of the fitted dose curve at least 0.9, where 1 is the maximum); settings: HepG2 HNF4a transactivation reporter, mRNA readout
# Sequence of Hepatocyte nuclear factor 4-alpha (Homo sapiens) (P41235 whole entry, looked up, the tested form may be a part): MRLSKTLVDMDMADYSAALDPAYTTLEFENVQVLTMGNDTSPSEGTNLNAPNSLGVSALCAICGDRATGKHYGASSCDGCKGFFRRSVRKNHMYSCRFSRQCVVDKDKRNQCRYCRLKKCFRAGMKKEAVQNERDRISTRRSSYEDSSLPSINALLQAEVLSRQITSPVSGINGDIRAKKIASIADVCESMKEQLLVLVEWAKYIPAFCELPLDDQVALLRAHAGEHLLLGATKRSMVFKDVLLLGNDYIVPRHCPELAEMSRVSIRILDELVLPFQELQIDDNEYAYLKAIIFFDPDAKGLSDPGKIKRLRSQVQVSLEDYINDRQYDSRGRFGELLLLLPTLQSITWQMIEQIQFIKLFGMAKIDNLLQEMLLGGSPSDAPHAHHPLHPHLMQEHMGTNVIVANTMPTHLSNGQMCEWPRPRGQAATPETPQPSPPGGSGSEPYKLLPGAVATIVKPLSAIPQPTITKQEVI
# In short: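 Using HepG2 liver cells transfected with GAL4-UAS reporter units, chemical-induced mRNA increases were assessed after 24 hours. Fluorescent RT-PCR fragments were separated by capillary electrophoresis and compared with DMSO negative controls.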
# [19] = molecular target: Cellular tumor antigen p53 (Homo sapiens) (UniProt P04637); assay: ATG_p53_CIS: Attagene CIS-FACTORIAL HepG2 Assay for human p53 Transcription Factor (AID 2282994); settings: HepG2 p53 cis-element reporter, Attagene mRNA; actives raise or lower the signal
# Sequence of Cellular tumor antigen p53 (Homo sapiens) (P04637 whole entry, looked up, the tested form may be a part): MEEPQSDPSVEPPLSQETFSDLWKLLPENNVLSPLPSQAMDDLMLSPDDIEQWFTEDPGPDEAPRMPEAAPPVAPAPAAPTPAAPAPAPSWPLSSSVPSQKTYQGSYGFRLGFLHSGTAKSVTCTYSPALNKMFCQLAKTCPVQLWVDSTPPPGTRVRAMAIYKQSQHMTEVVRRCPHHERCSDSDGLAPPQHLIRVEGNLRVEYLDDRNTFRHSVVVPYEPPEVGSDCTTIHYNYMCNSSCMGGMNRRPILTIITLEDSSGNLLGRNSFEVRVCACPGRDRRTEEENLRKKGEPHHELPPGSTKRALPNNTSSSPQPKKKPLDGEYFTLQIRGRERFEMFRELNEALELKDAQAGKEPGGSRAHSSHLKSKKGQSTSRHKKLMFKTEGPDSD
# In short: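 In HepG2 cells, reporter transcription units under cis-regulatory promoters were transiently introduced. Following 24 h treatment, RNA was processed to labelled, digested cDNA fragments read by capillary electrophoresis; fitting was bidirectional versus DMSO.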
SMILES,outcome [1],outcome [2],outcome [3],outcome [4],outcome [5],outcome [6],outcome [7],outcome [8],outcome [9],outcome [10],outcome [11],outcome [12],outcome [13],outcome [14],AC50 [15],outcome [16],outcome [17],outcome [18],outcome [15],outcome [19]
Nc1ccn([C@@H]2O[C@H](CO)[C@@H](O)[C@@H]2O)c(=O)n1,inactive,inactive,inactive,inactive,inactive,inactive,inactive,inactive,inactive,inactive,inactive,inactive,,,,,,,,
CCCCCCCCCC,,,inactive,inactive,inactive,,inactive,inactive,inactive,inactive,inactive,inactive,,,,inactive,inactive,inactive,inactive,inactive
OC[C@H]1O[C@@H]2O[C@H]3[C@H](O)[C@@H](O)[C@@H](O[C@H]4[C@H](O)[C@@H](O)[C@@H](O[C@H]5[C@H](O)[C@@H](O)[C@@H](O[C@H]6[C@H](O)[C@@H](O)[C@@H](O[C@H]7[C@H](O)[C@@H](O)[C@@H](O[C@H]1[C@H](O)[C@H]2O)O[C@@H]7CO)O[C@@H]6CO)O[C@@H]5CO)O[C@@H]4CO)O[C@@H]3CO,,,inactive,inactive,inactive,inactive,,inactive,inactive,inactive,inactive,inactive,inactive,,,,,,inactive,
CCOC(N)=O,,,inactive,inactive,inactive,inactive,inactive,inactive,inactive,inactive,inactive,inactive,inactive,inactive,,,,,,inactive
NC(N)=O,,inactive,inactive,inactive,inactive,inactive,inactive,inactive,inactive,inactive,inactive,inactive,,inactive,,inactive,,inactive,inactive,
O=C(NO)C1(NS(=O)(=O)c2ccc(Oc3ccc(F)cc3)cc2)CCOCC1,inactive,inactive,inactive,inactive,inactive,inactive,,inactive,inactive,inactive,inactive,inactive,inactive,inactive,,inactive,,inactive,inactive,
Cn1c(=O)c2[nH]cnc2n(C)c1=O,,,inactive,inactive,inactive,,,inactive,inactive,inactive,inactive,inactive,,inactive,,inactive,inactive,inactive,inactive,inactive
